{"source": "PubChem BioAssay (NCATS)", "key": {"[1]": {"molecular_target": "Thyroid hormone receptor beta (Homo sapiens) (UniProt P10828)", "sequence (P10828 whole entry, looked up)": "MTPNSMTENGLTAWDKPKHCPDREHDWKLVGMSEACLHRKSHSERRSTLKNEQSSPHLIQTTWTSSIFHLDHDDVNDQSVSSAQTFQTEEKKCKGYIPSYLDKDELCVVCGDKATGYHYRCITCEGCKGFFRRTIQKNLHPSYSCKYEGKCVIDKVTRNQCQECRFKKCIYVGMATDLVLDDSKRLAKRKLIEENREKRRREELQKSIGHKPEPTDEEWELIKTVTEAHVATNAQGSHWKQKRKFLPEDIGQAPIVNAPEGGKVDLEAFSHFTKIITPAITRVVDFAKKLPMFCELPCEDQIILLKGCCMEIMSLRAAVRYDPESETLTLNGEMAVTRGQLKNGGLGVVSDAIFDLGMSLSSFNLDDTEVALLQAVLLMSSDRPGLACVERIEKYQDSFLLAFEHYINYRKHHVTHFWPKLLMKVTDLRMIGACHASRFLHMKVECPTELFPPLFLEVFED", "experiment": "qHTS assay for small molecule agonists of thyroid hormone receptor beta signaling (AID 588545; calls by dose curve)", "outline": "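Efficacy and EC50 values derive from Hill fits of qHTS titration data, normalized to 10 nM T3 and DMSO-only wells. HEK 293 reporter cells were stimulated for 18 hrs at 37 C, with beta-lactamase activity measured by CCF4 fluorescence.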"}, "[2]": {"molecular_target": "Androgen receptor (Homo sapiens) (UniProt P10275)", "sequence (P10275 whole entry, looked up)": "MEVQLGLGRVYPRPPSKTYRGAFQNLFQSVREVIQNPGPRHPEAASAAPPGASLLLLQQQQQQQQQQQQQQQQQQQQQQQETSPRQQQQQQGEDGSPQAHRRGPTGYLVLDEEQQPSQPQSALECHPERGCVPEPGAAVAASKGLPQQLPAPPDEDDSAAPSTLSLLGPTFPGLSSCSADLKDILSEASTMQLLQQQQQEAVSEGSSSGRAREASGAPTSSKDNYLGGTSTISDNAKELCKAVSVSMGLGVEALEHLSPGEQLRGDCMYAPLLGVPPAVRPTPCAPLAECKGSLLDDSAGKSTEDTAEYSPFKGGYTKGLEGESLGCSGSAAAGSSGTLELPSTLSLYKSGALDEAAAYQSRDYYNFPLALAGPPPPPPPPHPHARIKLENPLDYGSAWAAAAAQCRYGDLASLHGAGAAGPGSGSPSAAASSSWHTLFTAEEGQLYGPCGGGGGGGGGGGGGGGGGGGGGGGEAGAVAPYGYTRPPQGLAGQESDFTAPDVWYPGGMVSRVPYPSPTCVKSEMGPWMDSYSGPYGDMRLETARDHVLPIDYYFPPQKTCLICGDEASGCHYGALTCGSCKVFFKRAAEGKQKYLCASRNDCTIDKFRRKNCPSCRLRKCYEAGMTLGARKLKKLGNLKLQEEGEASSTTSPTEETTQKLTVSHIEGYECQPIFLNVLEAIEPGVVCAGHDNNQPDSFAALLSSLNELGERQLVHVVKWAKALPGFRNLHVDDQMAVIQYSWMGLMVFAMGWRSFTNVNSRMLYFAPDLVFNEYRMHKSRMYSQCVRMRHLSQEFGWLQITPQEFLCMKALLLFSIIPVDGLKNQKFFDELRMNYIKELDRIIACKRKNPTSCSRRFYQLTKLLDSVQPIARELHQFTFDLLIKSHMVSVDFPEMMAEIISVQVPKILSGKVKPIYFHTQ", "experiment": "qHTS assay for small molecule agonists of androgen receptor signaling (AID 588515; active = well fitted curve in the direction sought with a large enough effect in the signal ratio, with a control signal flat; the % refers to the signal ratio)", "settings": "AR-UAS-bla HEK293, beta-lactamase ratio, agonist 16 h; active compounds read high", "outline": "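Stimulation of an AR-responsive β-lactamase reporter in GripTite HEK293 cells was measured after 16 h compound exposure at 37 °C, via CCF4 fluorescence after 2 h RT. EC50 from Hill fits, normalized to R1881 at 30 nM.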"}, "[3]": {"molecular_target": "Androgen receptor (Homo sapiens) (UniProt P10275)", "experiment": "qHTS assay for small molecule antagonists of androgen receptor signaling (AID 588516; active = well fitted curve in the direction sought with a large enough effect in the signal ratio, with a control signal flat, not every such curve was filed as active; the % refers to the signal ratio)", "outline": "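Antagonist mode: inhibition of R1881-stimulated (10 nM final) bla reporter in GeneBLAzer AR HEK 293 cells, 16 h at 37C, compounds titrated. IC50 and efficacy from Hill-equation fits of 405/460–530 nm FRET ratios.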"}, "[4]": {"experiment": "Cell Viability - LYMP2-018 (AID 985); also: nearly all actives have a fitted effect of over 50% in size", "outline": "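Seed 2500 lymphoblastoid cells per well, incubate 5 hr at 37 C, add compound and incubate 24 hr at 37 C, add CellTiter-Glo, wait 30 min at room temperature, then read luminescence.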"}, "[5]": {"experiment": "qHTS assay to identify small molecules that stimulate interleukin-8 (IL-8) secretion (AID 651758; active = well fitted activation curve with a large enough effect in the signal ratio; the % refers to the signal ratio)", "outline": "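Quantitative HTS in THP-1 monocytic cells at 2000 cells per well, with 16 hrs compound incubation at 37 C. IL-8 in the medium was then quantified by HTRF immunoassay, read after 1-3 hrs at room temperature.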"}, "[6]": {"molecular_target": "Cytochrome P450 3A4 (Homo sapiens) (UniProt P08684)", "sequence (P08684 whole entry, looked up)": "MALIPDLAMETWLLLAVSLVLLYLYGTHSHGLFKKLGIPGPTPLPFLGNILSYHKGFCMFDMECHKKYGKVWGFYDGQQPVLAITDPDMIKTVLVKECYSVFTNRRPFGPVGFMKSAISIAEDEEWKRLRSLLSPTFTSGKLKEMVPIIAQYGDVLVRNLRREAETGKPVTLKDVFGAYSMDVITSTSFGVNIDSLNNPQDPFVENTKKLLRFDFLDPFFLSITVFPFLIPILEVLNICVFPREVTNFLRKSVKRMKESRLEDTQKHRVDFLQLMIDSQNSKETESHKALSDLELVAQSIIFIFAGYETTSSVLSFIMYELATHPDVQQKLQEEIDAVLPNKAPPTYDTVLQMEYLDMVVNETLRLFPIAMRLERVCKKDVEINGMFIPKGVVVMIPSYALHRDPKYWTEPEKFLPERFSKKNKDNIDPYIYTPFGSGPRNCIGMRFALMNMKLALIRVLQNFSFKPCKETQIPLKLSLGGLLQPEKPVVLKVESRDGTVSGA", "experiment": "qHTS Assay for Activators of Cytochrome P450 3A4 (AID 885); also: nearly all actives have a fitted effect of over 65% in size", "outline": "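Using 20nM recombinant human CYP3A4 in potassium phosphate (200mM), substrate Luciferin-PPXE at 25uM, luminescent luciferin detection followed a 60-min RT NADPH reaction; data scaled to 57 uM ketoconazole.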"}, "[7]": {"molecular_target": "ATP-dependent 6-phosphofructokinase (Trypanosoma brucei brucei) (UniProt O15648)", "sequence (O15648 whole entry, looked up)": "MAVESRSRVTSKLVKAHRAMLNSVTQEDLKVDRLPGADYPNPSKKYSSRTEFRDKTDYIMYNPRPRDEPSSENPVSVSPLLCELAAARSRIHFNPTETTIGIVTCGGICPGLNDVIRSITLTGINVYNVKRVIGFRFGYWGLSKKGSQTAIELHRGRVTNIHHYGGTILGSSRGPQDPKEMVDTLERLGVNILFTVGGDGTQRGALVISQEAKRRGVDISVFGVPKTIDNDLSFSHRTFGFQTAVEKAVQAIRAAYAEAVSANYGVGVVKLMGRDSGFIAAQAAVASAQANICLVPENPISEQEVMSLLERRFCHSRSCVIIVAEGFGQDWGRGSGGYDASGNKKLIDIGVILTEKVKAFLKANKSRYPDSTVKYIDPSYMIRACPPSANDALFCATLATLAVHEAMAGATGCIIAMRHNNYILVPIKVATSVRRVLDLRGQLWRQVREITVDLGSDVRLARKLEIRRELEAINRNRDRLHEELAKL", "experiment": "qHTS Assay to Find Inhibitors of T. brucei phosphofructokinase: hit validation (AID 492961)", "outline": "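Reaction: 0.1 M triethanolamine pH 8.0, 5 mM MgCl2, F6P 0.5 mM, ATP 0.1 mM, PFK 1.25 nM, 45 min RT. Read-out: ADP-Glo luminescence. Analysis: concentration-response fits, classed by r2 and efficacy.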"}, "[8]": {"molecular_target": "Ubiquitin carboxyl-terminal hydrolase 1 (Homo sapiens) (UniProt O94782)", "experiment": "Inhibitors of USP1/UAF1: Pilot qHTS (AID 504865);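 also: rhodamine fluorescence freed from ubiquitin-rhodamine substrate followed over time; top concentration of the series differs between compounds; nearly all actives have a fitted effect of over 35% in size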", "outline": "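Deubiquitinase activity followed as kinetic rhodamine fluorescence release from 150 nM Ub-Rho. 1 nM USP1/UAF1 with compound, after 15 min room-temperature preincubation, in HEPES pH 7.8 buffer containing TCEP, EDTA, BSA and Tween-20.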"}, "[9]": {"experiment": "qHTS profiling for inhibitors of Plasmodium falciparum proliferation (AID 504749); also: nearly all actives have a fitted effect of over 60% in size", "settings": "P. falciparum in erythrocytes, SYBR Green DNA, 72 h, at 28.7 µM (top of the series)", "outline": "(§1)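 Quantitative HTS: compounds pinned into medium, infected erythrocytes added (0.3% parasitemia, 2.5% hematocrit), 72 h culture at 37 C under 5% CO2. Saponin/Triton lysis with SYBR Green I, overnight RT, then fluorescence read.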"}, "[10]": {"tested_on": "DFO2036", "experiment": "qHTS profiling for inhibitors of Plasmodium falciparum proliferation (AID 504749)", "settings": "P. falciparum in erythrocytes, SYBR Green DNA, 72 h; series mostly up to 28.7 µM", "outline": "as §1"}, "[11]": {"experiment": "AP1 Signaling Pathway (AID 357; active = well fitted curve in either direction with a large enough effect, not every such curve was filed as active)", "outline": "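Beta-lactamase reporter under AP-1 response element, ME-180 background. Stimulus: EC50 EGF. Compound exposure 5 h, 37 °C. Detection: CCF4, 2.5 h RT, 460/530 nm. Values: AC50 from titration.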"}, "[12]": {"molecular_target": "Cytochrome P450 1A2 (Homo sapiens) (UniProt P05177)", "sequence (P05177 whole entry, looked up)": "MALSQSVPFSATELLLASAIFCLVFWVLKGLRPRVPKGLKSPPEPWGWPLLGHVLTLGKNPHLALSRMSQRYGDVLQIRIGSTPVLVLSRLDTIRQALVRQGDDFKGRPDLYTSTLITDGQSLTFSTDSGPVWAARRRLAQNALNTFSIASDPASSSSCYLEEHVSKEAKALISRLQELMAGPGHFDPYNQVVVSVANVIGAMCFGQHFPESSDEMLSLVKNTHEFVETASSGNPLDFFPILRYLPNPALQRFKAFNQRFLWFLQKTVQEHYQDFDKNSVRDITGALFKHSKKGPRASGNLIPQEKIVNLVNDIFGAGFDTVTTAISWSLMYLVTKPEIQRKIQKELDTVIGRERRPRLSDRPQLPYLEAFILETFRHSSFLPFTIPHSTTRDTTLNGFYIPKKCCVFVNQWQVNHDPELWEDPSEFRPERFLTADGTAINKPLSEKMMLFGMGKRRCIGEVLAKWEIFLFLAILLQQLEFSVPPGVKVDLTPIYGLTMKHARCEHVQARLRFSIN", "experiment": "p450-cyp1a2 (AID 410; calls by dose curve)", "outline": "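O-Demethylation of luciferin 6' methyl ether by human CYP1A2 is monitored as luciferase luminescence. Substrate sits at Km (100uM); enzyme is 20nM. Values are scaled to 57 uM furafylline as maximal inhibition.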"}, "[13]": {"experiment": "Stat Signaling Pathway (AID 446; active = well fitted curve in either direction with a large enough effect, not every such curve was filed as active)", "outline": "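Overnight-plated ME-180 cells bearing a STAT Inducible Element beta-lactamase reporter; 5 h co-exposure to compound and 40 pM IL-6; values normalized to 300 pM IL-6 and 125 nM JAK inhibitor controls.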"}, "[14]": {"molecular_target": "Glucocorticoid receptor (Homo sapiens) (UniProt P04150)", "sequence (P04150 whole entry, looked up)": "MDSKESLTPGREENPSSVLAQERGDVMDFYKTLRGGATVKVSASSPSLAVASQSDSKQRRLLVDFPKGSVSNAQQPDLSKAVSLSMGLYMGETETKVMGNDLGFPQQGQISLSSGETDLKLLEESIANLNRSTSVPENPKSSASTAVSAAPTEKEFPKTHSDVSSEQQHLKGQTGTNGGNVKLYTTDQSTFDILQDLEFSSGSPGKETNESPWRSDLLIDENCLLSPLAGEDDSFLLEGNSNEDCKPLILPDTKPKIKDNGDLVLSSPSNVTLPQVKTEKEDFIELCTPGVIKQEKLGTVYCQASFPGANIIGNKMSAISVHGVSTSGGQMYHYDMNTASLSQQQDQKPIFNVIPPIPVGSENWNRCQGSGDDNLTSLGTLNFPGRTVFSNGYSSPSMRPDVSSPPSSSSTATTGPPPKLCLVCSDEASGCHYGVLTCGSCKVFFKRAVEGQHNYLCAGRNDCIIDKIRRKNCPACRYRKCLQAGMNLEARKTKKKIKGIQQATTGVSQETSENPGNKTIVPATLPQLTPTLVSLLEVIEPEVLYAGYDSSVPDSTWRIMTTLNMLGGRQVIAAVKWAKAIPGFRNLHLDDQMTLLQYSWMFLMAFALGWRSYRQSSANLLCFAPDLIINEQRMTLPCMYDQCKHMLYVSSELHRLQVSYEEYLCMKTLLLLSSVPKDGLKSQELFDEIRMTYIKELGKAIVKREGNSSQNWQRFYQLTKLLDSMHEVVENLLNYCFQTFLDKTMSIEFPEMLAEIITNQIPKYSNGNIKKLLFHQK", "experiment": "GR-GFP Redistribution (AID 450;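 active = compounds whose dose series gives a full or clear partial fitted curve of increased nuclear translocation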)", "settings": "U2OS GR-GFP nuclear translocation, laser cytometry, 2 h"}, "[15]": {"molecular_target": "3',5'-cyclic-AMP phosphodiesterase 4B (Homo sapiens) (UniProt Q07343)", "sequence (Q07343 whole entry, looked up)": "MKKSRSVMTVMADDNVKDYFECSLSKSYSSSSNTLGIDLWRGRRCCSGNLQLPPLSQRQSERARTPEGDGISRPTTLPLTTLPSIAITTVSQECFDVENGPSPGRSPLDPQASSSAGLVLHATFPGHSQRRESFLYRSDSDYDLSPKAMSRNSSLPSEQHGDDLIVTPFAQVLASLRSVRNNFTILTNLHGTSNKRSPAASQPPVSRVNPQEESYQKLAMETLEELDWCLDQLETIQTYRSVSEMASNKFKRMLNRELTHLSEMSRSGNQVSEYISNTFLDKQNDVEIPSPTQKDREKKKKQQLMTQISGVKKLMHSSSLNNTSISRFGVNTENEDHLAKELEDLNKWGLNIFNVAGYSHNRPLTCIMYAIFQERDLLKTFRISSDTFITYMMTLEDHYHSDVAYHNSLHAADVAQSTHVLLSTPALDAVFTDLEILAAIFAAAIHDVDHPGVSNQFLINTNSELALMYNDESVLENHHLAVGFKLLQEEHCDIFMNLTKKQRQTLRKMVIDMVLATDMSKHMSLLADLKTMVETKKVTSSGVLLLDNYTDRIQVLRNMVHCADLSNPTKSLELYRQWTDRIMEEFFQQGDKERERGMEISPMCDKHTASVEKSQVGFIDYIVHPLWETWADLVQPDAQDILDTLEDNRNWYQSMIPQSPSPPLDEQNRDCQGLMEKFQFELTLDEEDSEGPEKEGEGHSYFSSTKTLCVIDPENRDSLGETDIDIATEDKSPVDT", "experiment": "qHTS Assay for Inhibitors of PDE-IV (AID 607; active = well fitted activation curve with a large enough effect in the main read-out, with a control signal flat, not every such curve was filed as active)", "outline": "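Live HEK293 cells with a modified cyclic nucleotide-gated (CNG) channel report intracellular cAMP via membrane-potential dye fluorescence (ex 535/em 590 nm). Endogenous PDE-IV was targeted. Compounds were tested at up to 22.9 uM final; RO 20-1724 100 uM served as control.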"}, "[16]": {"molecular_target": "Cytochrome P450 2D6 (Homo sapiens) (UniProt P10635)", "sequence (P10635 whole entry, looked up)": "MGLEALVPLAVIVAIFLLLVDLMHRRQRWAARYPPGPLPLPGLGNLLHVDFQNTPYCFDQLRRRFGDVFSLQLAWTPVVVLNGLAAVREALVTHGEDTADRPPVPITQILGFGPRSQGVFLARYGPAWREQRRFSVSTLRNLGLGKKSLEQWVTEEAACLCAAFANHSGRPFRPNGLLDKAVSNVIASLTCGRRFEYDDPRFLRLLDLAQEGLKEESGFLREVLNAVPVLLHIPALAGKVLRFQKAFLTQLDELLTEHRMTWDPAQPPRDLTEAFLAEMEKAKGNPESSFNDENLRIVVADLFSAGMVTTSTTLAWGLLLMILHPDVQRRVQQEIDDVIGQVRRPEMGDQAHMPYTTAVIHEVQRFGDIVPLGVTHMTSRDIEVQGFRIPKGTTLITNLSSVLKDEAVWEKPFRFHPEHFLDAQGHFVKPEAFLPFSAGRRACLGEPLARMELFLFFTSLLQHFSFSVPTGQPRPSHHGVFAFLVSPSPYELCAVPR", "experiment": "qHTS Assay for Inhibitors and Substrates of Cytochrome P450 2D6 (AID 891)", "outline": "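Luminescent read-out of luciferin formed by 5 nM human CYP2D6 demethylating 30 uM Luciferin-ME EGE (Km level) over 60 min at room temperature after NADPH regeneration addition. Data normalized to full inhibition by 1.43 uM quinidine.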"}}, "note": "Where “and” joins values, the source holds several entries; their conditions need not be identical. Identical values can stand only once. A number with no mark means an inactive call. Inconclusive results are not listed. Where a call stands in place of a potency, no number is given. Calls of active or inactive are those of the source. Unless noted, calls follow the shape of the dose curve; as a rule, active = well fitted curve in the direction sought with a large enough effect; inconclusive = small, poorly fitted or top-dose-only effect, or another doubt; inactive = no such curve, though single readings can be large; an effect the other way counts as inactive or inconclusive.", "data": [{"smiles": "C1CCC2CCCCC2C1", "note": "(stereo unspecified)", "values": [{"measurement": "outcome", "setting": "[1]", "value": "inactive"}]}, {"smiles": "CCN(CC)c1ccccc1", "values": [{"measurement": "activation", "setting": "[2]", "value": 12.2, "unit": "%"}, {"measurement": "Potency", "setting": "[3]", "value": "inactive"}, {"measurement": "outcome", "setting": "[1]", "value": "inactive"}]}, {"smiles": "CC(O)CCl", "note": "(stereo unspecified)", "values": [{"measurement": "Potency", "setting": "[4]", "value": "inactive"}]}, {"smiles": "Brc1ccccc1", "values": [{"measurement": "activation", "setting": "[2]", "value": "9.26% and -0.282%"}, {"measurement": "Potency", "setting": "[3]", "value": "inactive"}, {"measurement": "outcome", "setting": "[1]", "value": "inactive"}]}, {"smiles": "ClCBr", "values": [{"measurement": "outcome", "setting": "[1]", "value": "inactive"}, {"measurement": "Potency", "setting": "[5]", "value": "inactive"}]}, {"smiles": "[O-][Br+2]([O-])O", "values": [{"measurement": "Potency", "setting": "[4]", "value": "inactive"}, {"measurement": "activation", "setting": "[2]", "value": "4.89% and 1.1%"}, {"measurement": "Potency", "setting": "[3]", "value": "inactive"}, {"measurement": "Potency", "setting": "[5]", "value": "inactive"}]}, {"smiles": "ClC(Cl)(Cl)c1ccccc1", "values": [{"measurement": "outcome", "setting": "[1]", "value": "inactive"}]}, {"smiles": "C=CC1CC=CCC1", "note": "(stereo unspecified)", "values": [{"measurement": "outcome", "setting": "[1]", "value": "inactive"}]}, {"smiles": "Clc1cccc(C(Cl)(Cl)Cl)n1", "values": [{"measurement": "Potency", "setting": "[6]", "value": "inactive"}, {"measurement": "Potency", "setting": "[4]", "value": "inactive"}, {"measurement": "activation", "setting": "[2]", "value": -4.18, "unit": "%"}, {"measurement": "Potency", "setting": "[3]", "value": "inactive"}, {"measurement": "outcome", "setting": "[1]", "value": "inactive"}, {"measurement": "Potency", "setting": "[5]", "value": "inactive"}]}, {"smiles": "C[C@]12CC[C@H]3[C@@H](CCC4=CC(=O)CC[C@@]43C)[C@@H]1CC[C@@H]2O", "values": [{"measurement": "Potency", "setting": "[7]", "value": "inactive"}, {"measurement": "Potency", "setting": "[8]", "value": "inactive"}, {"measurement": "outcome", "setting": "[1]", "value": "inactive"}, {"measurement": "activity, negative = inhibition", "setting": "[9]; parasite line A", "value": -11.8, "unit": "%"}, {"measurement": "activity, negative = inhibition", "setting": "[9]; parasite line B", "value": -14.6, "unit": "%"}, {"measurement": "Potency", "setting": "[10]", "value": "inactive"}]}, {"smiles": "CC(C)(C)OO", "values": [{"measurement": "Potency", "setting": "[4]", "value": "inactive"}, {"measurement": "activation", "setting": "[2]", "value": -8.84, "unit": "%"}, {"measurement": "Potency", "setting": "[3]", "value": "inactive"}, {"measurement": "Potency", "setting": "[5]", "value": "inactive"}]}, {"smiles": "Brc1ccc(Oc2cc(Br)c(Br)cc2Br)c(Br)c1", "values": [{"measurement": "Potency", "setting": "[4]", "value": "inactive"}]}, {"smiles": "Clc1nc(Cl)nc(Nc2ccccc2Cl)n1", "values": [{"measurement": "Potency", "setting": "[4]", "value": "inactive"}, {"measurement": "outcome", "setting": "[1]", "value": "inactive"}]}, {"smiles": "C=CCOC(C)=O", "values": [{"measurement": "activation", "setting": "[2]", "value": -7.35, "unit": "%"}]}, {"smiles": "COc1cc2c(cc1O)[C@H]1Cc3ccc(OC)c(O)c3CN1CC2", "values": [{"measurement": "outcome", "setting": "[11]", "value": "inactive"}, {"measurement": "Potency", "setting": "[12]", "value": "15.8 µM (active)"}, {"measurement": "outcome", "setting": "[13]", "value": "inactive"}, {"measurement": "Potency", "setting": "[14]", "value": "> 20.6", "unit": "µM"}, {"measurement": "Potency", "setting": "[15]", "value": "inactive"}, {"measurement": "Potency", "setting": "[6]", "value": "inactive"}, {"measurement": "Potency", "setting": "[16]", "value": "31.6 nM (active)"}]}, {"smiles": "O=NN(CCO)CCO", "values": [{"measurement": "Potency", "setting": "[4]", "value": "inactive"}, {"measurement": "activation", "setting": "[2]", "value": 14, "unit": "%"}, {"measurement": "Potency", "setting": "[3]", "value": "inactive"}]}]}
